Bioassay records from PubChem BioAssay.
SW480 rereplic – A quantitative high throughput screen for small molecules that induce DNA re-replication in SW480 colon adenocarcinoma cells; SW480 DNA re-replication, Hoechst DNA content imaging, 48 h; Potency, µM (series often up to 46.1 µM), without a hit: at the top dose re-replication activation, hits mostly activators; 1.8% of 340,000 active; AID 624297, 2012; further: % of control where 0% means no effect; nearly all actives have a fitted effect of over 55% in size
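SW480 cells exposed to compounds for 48 hr at 37 C, 5% CO2, then Hoechst-stained 40 min. Nuclear DNA content imaged by fluorescence scanning (405 nm excitation, 500-530 nm emission); re-replication scored as increased high-intensity nuclei.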
MCF10A rerep – A quantitative high throughput screen for small molecules that induce DNA re-replication in MCF 10a normal breast cells. MCF 10A DNA re-replication, Hoechst nuclear intensity, 48 h. Potency, µM (highest dose often 46.1 µM), for the others: top-dose activity, positive = re-replication, hits mostly activators. AID 624296, 2012. 2.9% of 350,000 active; further: % of control where 0% means no effect; nearly all actives have a fitted effect of over 50% in size
KB-3-1 cytotox – qHTS assay for MDR1-selective chemotherapeutics: Primary screen using the parental adenocarcinoma cell KB-3-1 | Potency, µM (highest dose often 46.1 µM), usual class: cytotoxic | AID 1347075, 2019 | KB-3-1 viability, CellTiter-Glo ATP luminescence, 72 h | 1.4% of 400,000 active; further: on the % scale 0 is the no-effect control and ±100 the full control effect; nearly all actives have a fitted effect of over 60% in size
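72 h, 37 °C compound treatment of KB-3-1 parental cells; CellTiter-Glo added, 10 min, luminescence read. Data corrected against DMSO-only plates and normalized before curve fitting.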
ALOX12 inh – Primary qHTS assay for inhibitors of human arachidonate 12S-lipoxygenase (ALOX12): Round 2. 1.1% of 580,000 active. Polyunsaturated fatty acid lipoxygenase ALOX12 (Homo sapiens), P18054. purified 12hLO, xylenol orange hydroperoxide absorbance. Potency, µM (titrated, usually from 108 µM), for inactives: at the top dose activity change, negative = inhibition, usual class: inhibitors; further: on the % scale 0 is the no-effect control and ±100 the full control effect
Target sequence (P18054 whole entry, looked up): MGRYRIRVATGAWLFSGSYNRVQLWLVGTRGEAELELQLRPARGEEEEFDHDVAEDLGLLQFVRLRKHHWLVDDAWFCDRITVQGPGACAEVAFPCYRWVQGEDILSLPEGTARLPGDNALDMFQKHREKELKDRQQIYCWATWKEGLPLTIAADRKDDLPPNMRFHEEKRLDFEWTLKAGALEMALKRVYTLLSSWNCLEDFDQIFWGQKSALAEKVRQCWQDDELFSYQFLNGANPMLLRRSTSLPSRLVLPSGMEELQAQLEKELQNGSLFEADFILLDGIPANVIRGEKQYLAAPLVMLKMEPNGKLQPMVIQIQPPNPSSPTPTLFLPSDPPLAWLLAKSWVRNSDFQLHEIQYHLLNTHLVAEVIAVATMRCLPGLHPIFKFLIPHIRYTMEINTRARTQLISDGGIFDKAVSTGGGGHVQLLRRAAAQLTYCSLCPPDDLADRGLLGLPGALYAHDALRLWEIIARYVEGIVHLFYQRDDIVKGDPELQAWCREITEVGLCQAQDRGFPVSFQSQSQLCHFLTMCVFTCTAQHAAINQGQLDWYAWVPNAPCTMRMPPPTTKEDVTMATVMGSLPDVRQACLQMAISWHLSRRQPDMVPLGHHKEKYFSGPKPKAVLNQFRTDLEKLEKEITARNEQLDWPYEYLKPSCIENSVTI
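Purified human 12hLO at 150 nM in 25 mM Hepes, 0.01% Triton X-100, pH 7.0, preincubated 15 min at room temperature with compound. Reaction started with 40 uM arachidonic acid, 30 min at room temperature. Hydroperoxide measured by Fe-xylenol orange, 573/405 nm absorbance ratio.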
KB-V1 MDR tox – qHTS assay for MDR1-selective chemotherapeutics: Primary screen using the drug-selected MDR subline cells KB-V1; KB-V1 MDR cells viability, CellTiter-Glo, 72 h; Potency, µM (titrated, usually from 46.1 µM), hits mostly cytotoxic; 3.4% of 400,000 active; AID 1347076, 2019; further: on the % scale 0 is the no-effect control and ±100 the full control effect; nearly all actives have a fitted effect of over 60% in size
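Cytotoxicity via CellTiter-Glo luminescence after 72 h compound exposure at 37 degrees C. Cells: drug-selected KB-V1 line, DMEM phenol-red free plus 10% FBS. Compounds tested at multiple concentrations; normalized data fitted to concentration-effect curves.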
PINK1 expr mod – A Quantitative High throughput Screen to Identify Chemical Modulators of PINK1 Expression. PINK1 immunofluorescence, high-content cytometry, 24 h. 0.2% of 410,000 active. Potency, µM (titrated, usually from 76.6 µM), without a hit: top-dose activation (PINK1 increase), most hits filed as activators; active means well fitted activation curve with a large enough effect; inconclusive means small, poorly fitted or top-dose-only effect; cell line not stated here; further: % of control where 0% means no effect; nearly all actives have a fitted effect of over 65% in size
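Decision-based qHTS: stable cells, 24 h exposure to five compound concentrations, CCCP as control. Fixed cells stained for PINK1 plus nuclear, mitochondrial and cell markers, cytometer read.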
* hit, by the source's call; i = inactive; ? = inconclusive; / = not tested or not shown; [ ] = remark or other dose. An excerpt weighted towards active compounds, which were near 5.8% of everything screened. Unless noted, the call rests on the fitted dose curve; in most records, active means well fitted curve in the direction sought with a large enough effect; inconclusive means small, poorly fitted or top-dose-only effect, or another doubt; inactive means no such curve, though single readings can be large; an effect the other way counts as inactive or inconclusive. Potency means the concentration at half of the fitted maximal effect.

SMILES	SW480 rereplic	MCF10A rerep	KB-3-1 cytotox	ALOX12 inh	KB-V1 MDR tox	PINK1 expr mod
COC(CNC(=O)c1ccc(COc2cccc3c2OC(C)(C)C3)cc1)OC	/	/	/	-0.7%	/	/
Cc1cccn2c(=O)c3cc(C(=O)NC4CCCCC4)c(=N)n(Cc4ccc(F)cc4)c3nc12	1.3µM*	?	i	0.9%	i	1.0%
Cc1ccccc1C1CCCN1C(=O)c1cc(-c2cccs2)on1 (stereo unspecified)	/	/	/	-26.1%	/	/
CCc1ccc(CC2S/C(=C(\C#N)C(C)=O)NC2=O)cc1 (stereo unspecified)	20.2%	?	?	?	7.31µM*	2.9%
C=CCn1c(=NC(=O)c2ccc(S(=O)(=O)N3CCCc4ccccc43)cc2)sc2cc(S(N)(=O)=O)ccc21	3.9%	28.2%	i	10.6%	i	0.5%
Cc1cccn2c(=O)c3cc(C(=O)NCc4ccco4)c(=N)n(C4CCCC4)c3nc12	1.84µM*	2.06µM*	i	-21.4%	i	4.9%
c1coc(-c2nnc(SCc3nc4ccccc4[nH]3)o2)c1	-0.8%	4.7%	?	-9.3%	14.6µM*	4.6%[38.3 µM]
CC(=O)O	/	/	/	-3.2%	/	/
CSc1nsc(/C=C/Nc2ccc(F)cc2F)c1C#N	?	?	i	/	i	6.2%
C[C@@H]1COC(=O)[C@H](NC(=O)OCC2c3ccccc3-c3ccccc32)C/C=C\C[C@@H](CC(=O)N(CCO)Cc2ccccc2)C(=O)N1	1.5%	0.6%	i	/	i	2.4%
CC1CCN(C(=O)COC(=O)c2cc(Cl)c3c(c2)OCO3)CC1	-1.2%	-1.9%	i	0.0%	20.6µM*	2.1%
Cc1ccc(C(=O)NC2CCN(c3cc(-c4ccccc4)[nH]n3)C2)cc1 (stereo unspecified)	/	/	/	12.0%	/	/
Cc1ccc(Cn2ncc(Cl)c(Cl)c2=O)cc1	?	?	i	0.1%	i	-2.8%
O=C(O)c1cc(O)c2c(c1)[C@@H]([C@H]1c3cc(C(=O)O)cc(O)c3C(=O)c3c(O[C@@H]4O[C@H](CO)[C@@H](O)[C@H](O)[C@H]4O)cccc31)c1cccc(OC3O[C@H](CO)[C@@H](O)[C@H](O)[C@H]3O)c1C2=O (stereo partly specified)	-3.0%	-0.3%	i	50.1µM*	i	0.9%
O=C(COC(=O)C1(c2ccc(F)cc2)CCCC1)N1CCc2ccccc21	-54.2%	15.9%	i	-13.2%	20.6µM*	4.3%
COc1ccccc1-n1cnnc1SCC(=O)NC1CCCCC1	-17.2%	2.8%	i	35.6%	i	3.4%
Cc1nc2cc(NS(=O)(=O)c3ccc(C)c(C)c3)ccc2o1	/	/	/	3.7%	/	/
CCc1ccc(-c2nn(Cc3ccccc3)cc2C(=O)N2CCN(CCO)CC2)cc1	/	/	/	20.7%	/	/
COc1ccc(NC(=O)Nc2cccc([N+](=O)[O-])c2)cc1Cl	-1.4%	?	i	-5.6%	14.6µM*	?
O=C(N[C@H]1C/C=C\C[C@@H](CC(=O)N(CCO)Cc2ccccc2)C(=O)NC[C@H](c2ccccc2)OC1=O)OCC1c2ccccc2-c2ccccc21	4.9%	6.51µM*	?	?	i	0.1%
Cc1ccc(NC(=O)C2CC(=O)N(C(C)c3ccccc3)C2)cc1 (stereo unspecified)	0.3%	2.3%	i	?	18.4µM*	1.3%
Cc1ccc(S(=O)(=O)Cc2sc3ccccc3[n+]2C)cc1	-2.7%	23.7%	i	?	20.6µM*	-2.2%[38.3 µM]
COc1cc(-c2nc(-c3ccccc3)c(-c3cccs3)[nH]2)cc(OC)c1O	-4.1%	?	?	?	20.6µM*	0.7%
